Test results published in PubChem BioAssay (NCI).
Compounds without any hit were thinned out: in the full panel of roughly 83,000, 20% have a hit.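 The test compound was applied at a single concentration to cells in 96-well plates for 48 hours, and percent growth was recorded.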 A number with no mark means an inactive call. Calls of active or inactive are those of the source. How the source made its calls: active means growth percent below 10; inactive means the rest.

Each compound was assayed on BT-549 breast (assay: NCI-60 one-dose screen, 48 h (100 = growth as untreated, 0 = no growth, -100 = all killed)). Settings: 10 µM unless noted.
Work on `COc1cc(-c2nccc3[nH]c(-c4ccc5cc[nH]c5c4)nc23)cc(OC)c1OC` yielded a growth of 18.4%.
For `COc1ccc(/C=C/C(=O)c2cccc(OCCCCOc3cccc(C(=O)/C=C/c4ccc(OC)c(OC)c4)c3)c2)cc1OC`, the growth was 60.7%.
Work on `CC(C)COc1nc2c(c(=O)n(C)c(=O)n2C)n1C` yielded a growth of 103%.
Work on `NC(=O)c1c(NC(=O)c2ccc3ccccc3c2)sc2c1CCC(=O)C2` yielded a growth of 20.9%.
`C=C1C(=O)O[C@H]2[C@H]1CC/C(COC(=O)NCc1ccc(Cn3c(=O)sn(CCCCC)c3=O)cc1)=C\CC[C@@]1(C)O[C@@H]21` showed a growth of 42.5%.
With `COc1cc(OC)c(/C=C/C(=O)c2c(OC)cccc2OC)c(OC)c1` the growth was 7.43% (active).
In the case of `COC1=CC(c2ccc[nH]2)=N/C1=C\c1[nH]c(C)c(C)c1CCC(=O)OCc1ccccc1`, the growth is reported as -28.7% (active).
For `CCCCCCCCCCC(CN(CC)CC)C(O)c1ccccc1` (stereo not drawn), the growth was 61.7%.
`CCOC(=O)C1=C(c2ccccc2)N=C2SC=C(c3ccc(Cl)cc3)N2C1c1ccc(Br)cc1` (stereo not drawn) was tested, and the growth was 84.3%.
Compound `O=C(COc1ccc(-c2nc3cc(Cl)c(Cl)cc3[nH]2)cc1)N=Nc1c(O)[nH]c2ccc(Cl)cc12` has a growth of 76.7%.
With `Cn1ccc(=O)c(C(=O)Nc2nsc3ccc([N+](=O)[O-])cc23)c1` the growth was 69.8%.
`COC(=O)[C@]1(C)CCC[C@]2(C)[C@H]3C[C@H]4C(C(C)C)=C[C@]3(CC[C@H]21)[C@@H]1C(=O)CC[C@H](OCCC#N)[C@@H]14` was tested, and the growth was 87.5%.
Work on `O=c1c2ccccc2n2cnc3ccc(Cl)c1c32` yielded a growth of 75.4%.
`Cc1cc(=O)n(C(=O)Nc2ccccc2Cl)c2cc(O)ccc12` was tested, and the growth was 94.4%.
With `Cn1cc(-c2nonc2-c2cn(C)c3ccccc23)c2ccccc21` the growth was 31.1%.
Compound `COc1ccc(C(C)=O)cc1S(=O)(=O)Nc1c(N)nc(SC)[nH]c1=O` has a growth of 117%.
For `O=C(/C=C(/C=C/c1ccc2[nH]ccc2c1)OB(F)F)/C=C/c1ccc2[nH]ccc2c1`, the growth was -28.2% (active).
For `NC(=O)C(=O)c1ccccc1NC=O`, the growth was 107%.
`O=S(=O)(Nc1cc(F)cc(Cl)c1)c1ccc(-c2cnc(C3CC3)o2)cc1` showed a growth of 40.6%.
`COc1ccc(NC2=C(I)C(=O)c3ncccc3C2=O)cc1` was tested, and the growth was -6.34% (active).
`COc1cc2ncnc(Nc3ccc(F)c(Cl)c3)c2cc1OCC(=O)N1CCN(c2ccccc2)CC1` was tested, and the growth was 106%.
In the case of `N#Cc1nc(-c2ccccc2)oc1S(=O)(=O)N1CCN(c2ccccc2)CC1`, the growth is reported as 90.8%.
With `COc1ccc2cc1Oc1ccc(cc1)C[C@H]1c3c(cc4c(c3Oc3cc5c(cc3OC)CCN(C)[C@@H]5C2)OCO4)CCN1C` the growth was 52%.
With `Nc1cnc(C(=O)NNc2nc3cc(F)ccc3n3cccc23)cn1` the growth was 52.9%.
`Cc1ccc(-c2nc([P+](c3ccccc3)(c3ccccc3)c3ccccc3)c(S(=O)(=O)c3ccc(C)cc3)o2)cc1` was tested, and the growth was 8.67% (active).
In the case of `Cc1cccc(/C=C/c2c(C(=O)/C=C/c3ccccc3)c(C)nc3ccccc23)c1`, the growth is reported as 2.21% (active).
With `Cc1c2cnccc2c(C)c2c1c1cc(C#N)ccc1n2C` the growth was -62% (active).
In the case of `COc1ccc(C(=O)/C=C/c2c(C(F)(F)F)nc3ccccn23)cc1OC`, the growth is reported as 4.31% (active).
`O=C1NC(=O)C(Cc2ccc(OCc3ccc(-c4ccc(Cl)cc4Cl)cc3)cc2)S1` (stereo not drawn) was tested, and the growth was 37.9%.
`CSc1oc(C)nc1[P+](c1ccccc1)(c1ccccc1)c1ccccc1` showed a growth of 43.4%.
Work on `COc1cc2cc(NCc3cccc(Cl)c3)nc(C)c2cc1OC` yielded a growth of 23.1%.
`NS(=O)(=O)c1ccc(N=Nc2c(O)n(Cc3ccccc3)c3ccc(Cl)cc23)cc1` was tested, and the growth was 81.2%.
`COc1cc(NS(=O)(=O)c2ccc(-c3cnc(C4CC4)o3)cc2)ccc1F` was tested, and the growth was 44.6%.
`O=S(=O)(Nc1ccc(Cl)c(C(F)(F)F)c1)c1ccc(-c2cnc(C3CC3)o2)cc1` was tested, and the growth was 23.7%.
`O=C(N/N=C/c1ccc(Cl)cc1)c1[nH]c2ccc(Cl)cc2c1-c1ccccc1` gave a growth of 10.2%.
`O=C(/C=C/c1cccs1)Nc1ncc(Cc2ccccc2F)s1` was tested, and the growth was 52.3%.
For `C=CCc1c(O)c(C(=O)/C=C/c2ccccc2)c(OC)c2ccoc12`, the growth was 34.3%.
With `O=S(=O)(Nc1cc(Cl)ccc1Cl)c1ccc(-c2cnc(C3CC3)o2)cc1` the growth was 40.5%.
For `CN(C)c1ccc(C(=O)OCCCCCCl)cc1`, the growth was 94.1%.

Each compound was assayed on MDA-MB-435 melanoma in the same assay as above. Settings: 10 µM unless noted.
In the case of `COc1cc(-c2nccc3[nH]c(-c4ccc5cc[nH]c5c4)nc23)cc(OC)c1OC`, the growth is reported as 5.17% (active).
In the case of `COc1ccc(/C=C/C(=O)c2cccc(OCCCCOc3cccc(C(=O)/C=C/c4ccc(OC)c(OC)c4)c3)c2)cc1OC`, the growth is reported as 75.5%.
In the case of `CC(C)COc1nc2c(c(=O)n(C)c(=O)n2C)n1C`, the growth is reported as 104%.
`NC(=O)c1c(NC(=O)c2ccc3ccccc3c2)sc2c1CCC(=O)C2` gave a growth of 92.8%.
For `C=C1C(=O)O[C@H]2[C@H]1CC/C(COC(=O)NCc1ccc(Cn3c(=O)sn(CCCCC)c3=O)cc1)=C\CC[C@@]1(C)O[C@@H]21`, the growth was 25.7%.
For `COc1cc(OC)c(/C=C/C(=O)c2c(OC)cccc2OC)c(OC)c1`, the growth was -22% (active).
In the case of `COC1=CC(c2ccc[nH]2)=N/C1=C\c1[nH]c(C)c(C)c1CCC(=O)OCc1ccccc1`, the growth is reported as -39% (active).
With `CCCCCCCCCCC(CN(CC)CC)C(O)c1ccccc1` (stereo not drawn) the growth was -25.1% (active).
Compound `CCOC(=O)C1=C(c2ccccc2)N=C2SC=C(c3ccc(Cl)cc3)N2C1c1ccc(Br)cc1` (stereo not drawn) has a growth of 94.3%.
With `O=C(COc1ccc(-c2nc3cc(Cl)c(Cl)cc3[nH]2)cc1)N=Nc1c(O)[nH]c2ccc(Cl)cc12` the growth was 83.5%.
For `Cn1ccc(=O)c(C(=O)Nc2nsc3ccc([N+](=O)[O-])cc23)c1`, the growth was 75.6%.
`COC(=O)[C@]1(C)CCC[C@]2(C)[C@H]3C[C@H]4C(C(C)C)=C[C@]3(CC[C@H]21)[C@@H]1C(=O)CC[C@H](OCCC#N)[C@@H]14` showed a growth of 84.9%.
`O=c1c2ccccc2n2cnc3ccc(Cl)c1c32` gave a growth of 90.5%.
With `Cc1cc(=O)n(C(=O)Nc2ccccc2Cl)c2cc(O)ccc12` the growth was 104%.
In the case of `Cn1cc(-c2nonc2-c2cn(C)c3ccccc23)c2ccccc21`, the growth is reported as -34.3% (active).
With `COc1ccc(C(C)=O)cc1S(=O)(=O)Nc1c(N)nc(SC)[nH]c1=O` the growth was 97.7%.
For `O=C(/C=C(/C=C/c1ccc2[nH]ccc2c1)OB(F)F)/C=C/c1ccc2[nH]ccc2c1`, the growth was -4.54% (active).
`NC(=O)C(=O)c1ccccc1NC=O` gave a growth of 101%.
`O=S(=O)(Nc1cc(F)cc(Cl)c1)c1ccc(-c2cnc(C3CC3)o2)cc1` was tested, and the growth was 1.17% (active).
For `COc1ccc(NC2=C(I)C(=O)c3ncccc3C2=O)cc1`, the growth was -88.9% (active).
Compound `COc1cc2ncnc(Nc3ccc(F)c(Cl)c3)c2cc1OCC(=O)N1CCN(c2ccccc2)CC1` has a growth of 95.6%.
With `N#Cc1nc(-c2ccccc2)oc1S(=O)(=O)N1CCN(c2ccccc2)CC1` the growth was 86.3%.
`COc1ccc2cc1Oc1ccc(cc1)C[C@H]1c3c(cc4c(c3Oc3cc5c(cc3OC)CCN(C)[C@@H]5C2)OCO4)CCN1C` gave a growth of 19%.
In the case of `Nc1cnc(C(=O)NNc2nc3cc(F)ccc3n3cccc23)cn1`, the growth is reported as 38.9%.
In the case of `Cc1ccc(-c2nc([P+](c3ccccc3)(c3ccccc3)c3ccccc3)c(S(=O)(=O)c3ccc(C)cc3)o2)cc1`, the growth is reported as -2.81% (active).
For `Cc1cccc(/C=C/c2c(C(=O)/C=C/c3ccccc3)c(C)nc3ccccc23)c1`, the growth was -66% (active).
With `Cc1c2cnccc2c(C)c2c1c1cc(C#N)ccc1n2C` the growth was -57.6% (active).
`COc1ccc(C(=O)/C=C/c2c(C(F)(F)F)nc3ccccn23)cc1OC` gave a growth of 10.4%.
`O=C1NC(=O)C(Cc2ccc(OCc3ccc(-c4ccc(Cl)cc4Cl)cc3)cc2)S1` (stereo not drawn) gave a growth of 24.5%.
Work on `CSc1oc(C)nc1[P+](c1ccccc1)(c1ccccc1)c1ccccc1` yielded a growth of 41%.
`COc1cc2cc(NCc3cccc(Cl)c3)nc(C)c2cc1OC` was tested, and the growth was 4.19% (active).
With `NS(=O)(=O)c1ccc(N=Nc2c(O)n(Cc3ccccc3)c3ccc(Cl)cc23)cc1` the growth was 79.4%.
In the case of `COc1cc(NS(=O)(=O)c2ccc(-c3cnc(C4CC4)o3)cc2)ccc1F`, the growth is reported as -21.3% (active).
With `O=S(=O)(Nc1ccc(Cl)c(C(F)(F)F)c1)c1ccc(-c2cnc(C3CC3)o2)cc1` the growth was 2.82% (active).
In the case of `O=C(N/N=C/c1ccc(Cl)cc1)c1[nH]c2ccc(Cl)cc2c1-c1ccccc1`, the growth is reported as -33.3% (active).
`O=C(/C=C/c1cccs1)Nc1ncc(Cc2ccccc2F)s1` was tested, and the growth was -64.4% (active).
`C=CCc1c(O)c(C(=O)/C=C/c2ccccc2)c(OC)c2ccoc12` was tested, and the growth was 26.4%.
In the case of `O=S(=O)(Nc1cc(Cl)ccc1Cl)c1ccc(-c2cnc(C3CC3)o2)cc1`, the growth is reported as -12% (active).
`CN(C)c1ccc(C(=O)OCCCCCCl)cc1` gave a growth of 96.6%.
